12-LOX inh: inhibitors of human 12S-lipoxygenase ALOX12; 1.1% of 580,000 active; purified 12hLO, xylenol orange hydroperoxide absorbance; AID 1671190; Potency, µM (doses to about 108 µM), usual class: inhibitors; P18054
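Purified human 12hLO at 150 nM in 25 mM Hepes, 0.01% Triton X-100, pH 7.0, preincubated 15 min at room temperature with compound. Reaction started with 40 uM arachidonic acid, 30 min at room temperature. Hydroperoxide measured by Fe-xylenol orange, 573/405 nm absorbance ratio.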
TDP1 cell CPT: growth inhibition of DT40 Tdp1-/-;hTDP1 cells with camptothecin (screen for TDP1 inhibitors); chicken DT40 Tdp1-/-;hTDP1 cells + 20 nM CPT, ATP luminescence, 48 h; Potency, µM (doses to about 46.2 µM), hits mostly inhibitors; 12% of 420,000 active; also: nearly all actives have a fitted effect of over 55% in size
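Cell growth measured by CellTiter-Glo luminescence after a minimum 48 h, 37 C compound exposure with 20 nM CPT in Tdp1-knockout DT40 cells stably expressing hTDP1, seeded 400/well; qHTS titration format.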
RORgamma inh: ROR gamma (mouse) transcription inhibition; P51450; Drosophila S2 Gal4-RORgamma UAS-luciferase reporter, 20 h; Potency, µM (titrated, usually from 53.6 µM), hits mostly inhibitors; 5.4% of 310,000 active; AID 2551; also: nearly all actives have a fitted effect of over 60% in size
Target sequence (P51450 whole entry, looked up, the tested form may be a part): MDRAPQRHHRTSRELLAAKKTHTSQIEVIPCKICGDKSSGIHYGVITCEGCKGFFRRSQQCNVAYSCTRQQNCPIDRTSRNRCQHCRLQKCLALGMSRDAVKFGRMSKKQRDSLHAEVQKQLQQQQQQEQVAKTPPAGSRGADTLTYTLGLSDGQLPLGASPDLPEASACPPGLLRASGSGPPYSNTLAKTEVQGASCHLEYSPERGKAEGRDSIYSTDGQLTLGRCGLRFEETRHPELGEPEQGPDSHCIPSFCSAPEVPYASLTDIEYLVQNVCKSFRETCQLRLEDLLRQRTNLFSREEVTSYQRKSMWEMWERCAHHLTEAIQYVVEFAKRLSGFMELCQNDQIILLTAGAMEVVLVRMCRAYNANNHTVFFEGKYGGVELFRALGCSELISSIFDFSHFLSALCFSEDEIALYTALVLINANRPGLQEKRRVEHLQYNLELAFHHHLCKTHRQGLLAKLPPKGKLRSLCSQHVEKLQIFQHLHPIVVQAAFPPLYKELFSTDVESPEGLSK
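Stably transfected Drosophila Schneider cells are the test system, with ROR gamma fused to Gal4 and luciferase under UAS control; luminescence is read after 20 hr of 700 uM copper sulfate induction at ambient temperature.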
VP16 counter: counter-screen for ROR gamma inhibitors: Gal4-VP16 reporter; Drosophila S2 Gal4-VP16 UAS-luciferase, luminescence, 20 h; 3.5% of 310,000 active; Potency, µM (titrated, usually from 53.6 µM), usual class: inhibitors; AID 2546;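 also: Gal4-VP16 expression switched on by copper sulfate through the metallothionein promoter; nearly all actives have a fitted effect of over 50% in size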
TDP1 cell noCPT: qHTS for Inhibitors of human tyrosyl-DNA phosphodiesterase 1 (TDP1): qHTS in cells in absence of CPT; DT40 Tdp1-/- hTDP1 cells, no CPT, ATP luminescence, 48 h; Potency, µM (highest dose often 46.2 µM), hits mostly inhibitors; 15% of 420,000 active; AID 686978, 2013; also: nearly all actives have a fitted effect of over 55% in size
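DT40 Tdp1-/-;hTDP1 cells, no CPT (DMSO vehicle only), 400 cells/well; compounds pin-transferred; ≥48 hr, 37 °C; CellTiter-Glo 30 min RT dark, luminescence read.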
ELG1 repair inh: blocks ELG1-dependent DNA repair in HEK293T cells; 2.3% of 330,000 active; Potency, µM (top dose mostly 46.1 µM), usual class: inhibitors; AID 504467; HEK293T ELG1-luciferase reporter, luminescence, 16 h; DNA damage induced by 5-fluorouridine; also: nearly all actives have a fitted effect of over 55% in size
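Step one: seed 2,000 cells per well. Step two: pin-transfer compound or DMSO alongside 5-fluorouridine. Step three: incubate 16 hr, 37 °C, 5% CO2. Step four: add ONE-Glo, wait 30 min, read luminescence.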
Hits are given with their value; – = inactive; ? = inconclusive; · = not tested or not shown; ! = a repeat was not active; [ ] = remark or other dose. Only some compounds are listed: those with a hit (about 15% of all), similar ones and a draw of the others. Calls follow the shape of the dose curve; as a rule, active = well fitted curve in the direction sought with a large enough effect; inconclusive = small, poorly fitted or top-dose-only effect, or another doubt; inactive = no such curve, though single readings can be large; an effect the other way counts as inactive or inconclusive.

SMILES | 12-LOX inh | TDP1 cell CPT | RORgamma inh | VP16 counter | TDP1 cell noCPT | ELG1 repair inh
CC(C(=O)NCCC1=CCCCC1)c1ccc([N+](=O)[O-])cc1 (centres undefined) | – | ? | – | –[10 µM] | 16µM | –
COc1ccc(CCC(=O)Nc2cnc3ccccc3c2)cc1 | 12.6µM | – | – | – | – | ?
O=C(NC1C[C@H]2CC[C@@H](C1)N2C(=O)c1ccco1)c1ccncc1 (some centres undefined) | – | · | · | · | · | ·
Cc1ccc(CN2CC(C(=O)N3CCN(S(=O)(=O)c4ccc(C(C)C)cc4)CC3)CC2=O)cc1 (centres undefined) | – | ? | · | · | ? | 11.6µM
CCOc1cc(-c2sc(Nc3cc(C)ccc3OC)n[n+]2-c2ccccc2)ccc1OC | ? | 15µM | · | · | 16µM | –
Cn1c(SCC(=O)c2ccc3c(c2)NC(=O)CO3)nc2ccccc21 | – | ? | – | – | ? | –
O=C(c1cnccn1)N1CC(=O)N2[C@H](C1)[C@@H](c1ccc(Br)cc1)[C@@H]2CO | 5.62µM | · | · | · | · | ·
O=C(c1cccnc1)N1CCC2(CC1)CC(N(Cc1ccc(F)cc1)C1CC1)CCO2 (centres undefined) | – | · | · | · | · | ·
COc1ccc([C@@H]2[C@@H]3C(=O)N(C(C)(C)C)C(=O)[C@@H]3[C@]3(CC(C)C)C(=O)N(c4ccc(C(F)(F)F)cc4)C(=O)N23)cc1 | – | – | – | – | ? | –
COC(=O)Cn1cc(/C=C/c2cc[n+](C)cc2)c2ccccc21 | ? | ? | – | – | ? | –
O=c1cc[nH]c2cccc(Cc3ccccc3)c12 | ? | ? | ? | – | 13µM | –
CCCCc1oc2ccccc2c1C(=O)c1cc(I)c(N(CC)CCOCC)c(I)c1 | · | 7.1µM | · | · | 4.5µM | ·
COc1cc(/C=c2/sc3nc(-c4ccccc4)c(-c4ccccc4)n3c2=O)cc(OC)c1OC | – | 6.5µM | – | – | 10µM | –
COc1ccc([C@@H]2CC=C(C(=O)O)CN2S(=O)(=O)c2ccc(Cl)cc2)cc1 | – | – | · | · | – | –
O=C(N/N=C/c1ccccc1O)C1CC(=O)N(c2ccc(Cl)cc2)C1 (centres undefined) | – | 7.31µM | 0.891µM | 1.12µM | 3.66µM | ?
CC(=O)Nc1cccc(-c2ccnc3c2CC(C(=O)Nc2ccc(C(C)C)cc2)O3)c1 (centres undefined) | – | 20.6µM | · | · | 11.6µM | ·
C=CCn1c(=O)/c(=C/c2ccc(C)o2)s/c1=C(/C#N)C(=O)c1ccccc1 | 11.2µM | – | – | – | – | ?
Cn1c2ccccc2c2cc([N+](=O)[O-])ccc21 | – | – | – | – | – | –
Cc1cc(N2CCN(C(=O)OC(C)(C)C)CC2)n2ncnc2n1 | – | – | – | – | – | ?
O=c1/c(=C\c2cccn2-c2ccccc2)sc2nc3ccccc3n12 | – | ? | – | – | ? | ?
CN(C)c1ccc(CN2CCn3c(nnc3-c3ccccc3)C2)cc1 | –[6.33 µM] | · | · | · | · | ·
CCOc1ccc(NC(=O)c2ccccc2NS(=O)(=O)c2ccc(F)cc2)c([N+](=O)[O-])c1 | ? | 23µM | ? | ? | ? | –
NC(=O)c1ccsc1NC(=O)COC(=O)CCc1ccccc1 | – | – | · | · | ? | ·
O=C(NC1CCCCNC1=O)c1ccc2c(c1)OCCCO2 (centres undefined) | – | · | · | · | · | ·
CC1(C)CC(=O)C2=C(C1)NC(=O)CC2c1ccc(C(C)(C)C)cc1 (centres undefined) | – | · | · | · | · | ·
SMILES | 12-LOX inh | TDP1 cell CPT | RORgamma inh | VP16 counter | TDP1 cell noCPT | ELG1 repair inh
CN(C)C(=O)/C(C#N)=C\c1cc(Br)c(Sc2ccc(Cl)cc2)o1 | · | ? | ? | 10µM | 15µM | ?
S=C(NCCCn1ccnc1)Nc1cccc(Cl)c1 | – | – | – | – | – | –
Cc1cccc(-n2ncc3c(=O)[nH]c(SCC(=O)N4CC(=O)Nc5ccccc54)nc32)c1 | – | ? | · | · | 16µM | –
CS(=O)(=O)c1cc(C(=O)NCCc2cccs2)ccc1Cl | – | · | · | · | · | ·
Cc1ccc(S(=O)(=O)N2CCC(n3cnnc3C3CC3)CC2)cc1Cl | – | · | · | · | · | ·
CCOc1ccc(-n2c(CC)nc3c(cnn3-c3ccc(Cl)cc3)c2=O)cc1 | – | 16µM | · | · | 15µM | ·
CCN(CC)S(=O)(=O)c1ccc(C)c(NC(=S)N2CCN(Cc3ccc4c(c3)OCO4)CC2)c1 | – | 21µM | 11µM | 22µM | 21µM | ?
CCOC(=O)c1c(NC(=O)CSc2nnnn2C)sc(C)c1-c1ccc(C)cc1 | – | ? | – | – | 16µM | –
O=C(c1cccs1)N1CCCN(C(=O)C2CC2)c2ccccc21 | – | · | · | · | · | ·
COc1ccccc1S(=O)(=O)c1ccccc1[N+](=O)[O-] | – | – | – | – | – | –
C=CCC1(CC=C)CCCN1C(=O)c1ccc2oc(CCCC)nc2c1 | – | 11.6µM | · | · | 10.3µM | ·
COc1ccc(CCN2C(=O)CN(C3CCCCCC3)C(=O)C2c2ccc(OC(C)C)c(OC)c2)cc1OC (centres undefined) | – | ? | · | · | ? | ·
Cc1ccccc1S(=O)(=O)N1C[C@H]2CON(C)[C@H]2C[C@H]1c1cccc(-c2ccccc2)c1 | – | ? | · | · | 23.1µM | ·
Cc1cccc2nc(CSc3nnc4ccccn34)cn12 | ? | – | 11µM | ? | – | ·
COc1cc(C2CC(=O)Nc3c(-c4ccc(Cl)cc4)nsc32)cc2c1OCO2 (centres undefined) | – | · | · | · | · | ·
Cn1c(C(=O)N2CCCC(C(=O)NCCCc3ccccc3)C2)cc2sccc21 (centres undefined) | – | 18.4µM | – | – | 10.3µM | –
Cn1nc(NC(=O)Cc2c[nH]c(=O)[nH]c2=O)c2c(N3CCOCC3)cccc21 | – | · | · | · | · | ·
COC(=O)c1ccc(Cn2nc(-c3ccc(C)cc3)ccc2=O)cc1 | ? | 16µM! | – | – | ? | –
COC(=O)c1ccccc1NC(=O)COC(=O)/C=C/c1cccs1 | – | – | · | · | – | –
Cc1c(C(=O)N2CC[C@](C)(O)[C@@H](O)C2)[nH]c2c(F)cccc12 | – | · | · | · | · | ·
CC(C)=CC(=O)Nc1ccc2c(c1)-c1ccccc1C2 | – | · | · | · | · | ·
Cc1ccc(N(C)S(=O)(=O)c2cccc(C(=O)NC3=NCCS3)c2)cc1 | – | ? | ? | ? | ? | ?
CCOC(=O)c1ccc(NC(=O)Cn2nnc3ccccc32)cc1 | – | 23µM | –[10 µM] | ? | 10µM | ?
COC(=O)NC(NC(=S)Nc1ccc([N+](=O)[O-])cc1)C(Cl)(Cl)Cl (centres undefined) | ? | 7.3µM | – | – | 7.3µM | ?
O=C(CCc1ncc(-c2ccccc2Cl)o1)NCc1ccncc1 | – | · | · | · | · | ·
SMILES | 12-LOX inh | TDP1 cell CPT | RORgamma inh | VP16 counter | TDP1 cell noCPT | ELG1 repair inh
CC1(C)CC(=O)C2=C(C1)Nc1ccccc1NC2 | – | – | 13µM | – | – | –
Cc1nc(C)c(C(=O)N2CCCC(Cc3noc(-c4cnccn4)n3)C2)s1 (centres undefined) | – | · | · | · | · | ·
CCOc1cccc(/C=N/NC(=O)c2cc(C3CC3)[nH]n2)c1O | – | ? | 2.2µM | 2.8µM | 23µM | 2.6µM
CCCCCCc1cc2cc(S(=O)(=O)c3ccc(F)cc3)c(=O)oc2cc1O | ? | 21µM | – | ? | ? | –
CCCCCCCCCCCCCc1ccccc1 | – | · | · | · | · | ·
CC(C)c1ccc(NC(=O)C2Cc3c(-c4ccco4)ccnc3O2)cc1 (centres undefined) | – | ? | · | · | ? | ·

Screening data deposited in PubChem by National Center for Advancing Translational Sciences (NCATS).
